Laboratory results from the supplement of paper PMC10849652.
About 8,800 targets were measured; listed, in parts, are those with a hit and a random draw of the rest. About 0.5% of all pairs of compound and target were hits.

Legend:
Assay in all cases: log2 fold change, soluble protein after heating vs DMSO (PISA); higher = thermal stabilisation; K562 lysate, 10 uM; active = over 0.2 and 3.5 SD of the protein, either way, in both replicates (recomputed)
alvocidib = compound: CN1CC[C@H](c2c(O)cc(O)c3c(=O)cc(-c4ccccc4Cl)oc23)[C@H](O)C1 [alvocidib]
In short: (§1)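 A 30 min treatment with 10 μM compound was applied to crude K562 extract at 1 mg/mL protein in PBS pH 7.4 with 1 mM MgCl2. Heating for 3 min spanned 48°C-58°C, after which aliquots were pooled, adjusted to 0.5% NP-40 at 4°C and spun at 21,000xg for 90 min. TMTpro 16plex LC-MS/MS of the supernatant, with channel sums equalised, gave values recorded as log-two fold change in thermal stability against solvent controls, from duplicates.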

Tubastatin A = compound: CN1CCc2c(c3ccccc3n2Cc2ccc(C(=O)NO)cc2)C1 [Tubastatin A]
In short: as §1

[1] = compound: CNC(=O)C1=CC=CC=C1NC2=NC(=NC=C2Cl)NC3=C(C=C(C=C3)N4CCOCC4)OC
In short: as §1

defactinib = compound: CNC(=O)c1ccc(Nc2ncc(C(F)(F)F)c(NCc3nccnc3N(C)S(C)(=O)=O)n2)cc1 [defactinib]
In short: as §1

[2] = compound: CNc1nc(-c2ccc3c(N)n[nH]c3c2)cc(N2C[C@@H](C(=O)NC3CCCCC3)CC[C@H]2C)n1
In short: as §1

encorafenib = compound: COC(=O)N[C@@H](C)CNc1nccc(-c2cn(C(C)C)nc2-c2cc(Cl)cc(NS(C)(=O)=O)c2F)n1 [encorafenib]
In short: as §1

[3] = compound: COC(=O)[C@H](CCSC)NC(=O)C1=C(C=C(C=C1)NC[C@H](CS)N)C2=CC=CC=C2
In short: as §1

alisertib = compound: COc1cc(Nc2ncc3c(n2)-c2ccc(Cl)cc2C(c2c(F)cccc2OC)=NC3)ccc1C(=O)O [alisertib]
In short: as §1

[4] = compound: COc1cc2nc(-c3cc(F)ccc3O)nc(N[C@@H]3CNC[C@H]3C(C)(C)O)c2cc1OC
In short: as §1

gefitinib = compound: COc1cc2ncnc(Nc3ccc(F)c(Cl)c3)c2cc1OCCCN1CCOCC1 [gefitinib]
In short: as §1

lapatinib = compound: CS(=O)(=O)CCNCc1ccc(-c2ccc3ncnc(Nc4ccc(OCc5cccc(F)c5)c(Cl)c4)c3c2)o1 [lapatinib]
In short: as §1

pictilisib = compound: CS(=O)(=O)N1CCN(Cc2cc3nc(-c4cccc5[nH]ncc45)nc(N4CCOCC4)c3s2)CC1 [pictilisib]
In short: as §1

crizotinib = compound: C[C@@H](Oc1cc(-c2cnn(C3CCNCC3)c2)cnc1N)c1c(Cl)ccc(F)c1Cl [crizotinib]
In short: as §1

[5] = compound: C[C@H](C1=CC=C(C=C1)C(=O)NC2=C3C=CNC3=NC=C2)N
In short: as §1

duvelisib = compound: C[C@H](Nc1ncnc2nc[nH]c12)c1cc2cccc(Cl)c2c(=O)n1-c1ccccc1 [duvelisib]
In short: as §1

gandotinib = compound: Cc1cc(Nc2cc(CN3CCOCC3)c3nc(C)c(Cc4ccc(Cl)cc4F)n3n2)n[nH]1 [gandotinib]
In short: as §1

tozasertib = compound: Cc1cc(Nc2cc(N3CCN(C)CC3)nc(Sc3ccc(NC(=O)C4CC4)cc3)n2)n[nH]1 [tozasertib]
In short: as §1

doramapimod = compound: Cc1ccc(-n2nc(C(C)(C)C)cc2NC(=O)Nc2ccc(OCCN3CCOCC3)c3ccccc23)cc1 [doramapimod]
In short: as §1

bafetinib = compound: Cc1ccc(NC(=O)c2ccc(CN3CC[C@H](N(C)C)C3)c(C(F)(F)F)c2)cc1Nc1nccc(-c2cncnc2)n1 [bafetinib]
In short: as §1

[6] = compound: Cc1cccc(CC(=O)N2CCc3c2ccc(-c2cn(C)c4ncnc(N)c24)c3F)n1
In short: as §1

Measured: log2 fold change

MAP2K2 (UniProt P36507)
inactive: alvocidib 0.022 | Tubastatin A -0.026 | [1] 0.198 | defactinib 0.036 | [2] 0.015 | encorafenib -0.046 | [3] -0.006 | alisertib -0.013 | [4] 0.009 | gefitinib -0.013 | lapatinib -0.048 | pictilisib 0.015 | crizotinib 0.039 | [5] 0.207 | duvelisib 0.012 | gandotinib -0.065 | tozasertib 0.282 | doramapimod -0.058 | bafetinib -0.063 | [6] -0.015

MGAT5 (UniProt Q09328)
Sequence of UniProt Q09328 (Q09328 whole entry, looked up): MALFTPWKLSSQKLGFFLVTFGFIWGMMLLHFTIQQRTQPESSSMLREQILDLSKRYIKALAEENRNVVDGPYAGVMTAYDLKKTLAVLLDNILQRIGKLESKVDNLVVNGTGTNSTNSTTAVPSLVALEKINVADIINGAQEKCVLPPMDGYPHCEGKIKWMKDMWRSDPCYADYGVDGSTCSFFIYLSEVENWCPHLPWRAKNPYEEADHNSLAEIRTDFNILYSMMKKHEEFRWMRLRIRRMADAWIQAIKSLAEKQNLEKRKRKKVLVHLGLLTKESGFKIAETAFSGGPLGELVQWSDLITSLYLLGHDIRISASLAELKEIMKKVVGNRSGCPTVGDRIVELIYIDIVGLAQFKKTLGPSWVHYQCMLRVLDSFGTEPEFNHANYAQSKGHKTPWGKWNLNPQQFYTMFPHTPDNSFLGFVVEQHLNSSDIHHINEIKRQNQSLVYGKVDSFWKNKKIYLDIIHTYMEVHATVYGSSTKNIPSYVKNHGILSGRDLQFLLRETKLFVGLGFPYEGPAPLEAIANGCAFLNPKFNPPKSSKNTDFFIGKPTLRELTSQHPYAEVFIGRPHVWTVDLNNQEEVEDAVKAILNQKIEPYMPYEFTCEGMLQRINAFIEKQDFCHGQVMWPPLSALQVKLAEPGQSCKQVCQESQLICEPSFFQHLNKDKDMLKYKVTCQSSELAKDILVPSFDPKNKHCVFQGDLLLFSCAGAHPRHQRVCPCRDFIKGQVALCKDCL
active: defactinib -0.337
inactive: alvocidib 0.056 | Tubastatin A -0.009 | [1] -0.011 | [2] -0.026 | encorafenib 0.006 | [3] -0.095 | alisertib 0.025 | [4] 0.054 | gefitinib -0.064 | lapatinib 0.022 | pictilisib 0.066 | crizotinib -0.051 | [5] 0.098 | duvelisib 0.018 | gandotinib -0.106 | tozasertib -0.037 | doramapimod 0.023 | bafetinib 0.079 | [6] -0.112

KNOP1 (UniProt Q1ED39)
Sequence of UniProt Q1ED39 (Q1ED39 whole entry, looked up): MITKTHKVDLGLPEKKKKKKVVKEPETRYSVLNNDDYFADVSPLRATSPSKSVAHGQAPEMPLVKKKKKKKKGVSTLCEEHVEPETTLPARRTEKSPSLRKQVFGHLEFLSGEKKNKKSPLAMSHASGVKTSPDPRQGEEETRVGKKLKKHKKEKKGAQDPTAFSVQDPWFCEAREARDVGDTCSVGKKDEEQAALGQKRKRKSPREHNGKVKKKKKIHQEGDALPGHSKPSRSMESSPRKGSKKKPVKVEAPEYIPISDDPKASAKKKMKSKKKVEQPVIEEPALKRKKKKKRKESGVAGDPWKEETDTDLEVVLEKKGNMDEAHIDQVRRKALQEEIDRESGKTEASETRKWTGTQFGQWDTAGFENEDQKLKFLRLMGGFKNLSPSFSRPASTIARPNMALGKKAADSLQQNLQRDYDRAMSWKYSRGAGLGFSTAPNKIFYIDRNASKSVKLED
active: defactinib 0.413
inactive: alvocidib -0.004 | Tubastatin A 0.151 | [1] 0.062 | [2] 0.337 | encorafenib -0.023 | [3] 0.022 | alisertib -0.065 | [4] 0.097 | gefitinib -0.03 | lapatinib -0.046 | pictilisib 0.03 | crizotinib -0.068 | [5] 0.004 | duvelisib 0.022 | gandotinib 0.027 | tozasertib -0.085 | doramapimod 0.1 | bafetinib -0.06 | [6] -0.011

MICB, A0A140T979
active: [3] -0.506 | [4] 0.804
inactive: alvocidib 0.01 | Tubastatin A -0.005 | [1] -0.09 | defactinib 0.021 | [2] 0.084 | encorafenib -0.027 | alisertib -0.043 | gefitinib -0.012 | lapatinib -0.169 | pictilisib -0.074 | crizotinib -0.067 | [5] -0.042 | duvelisib 0.052 | gandotinib 0.011 | tozasertib -0.177 | doramapimod -0.003 | bafetinib -0.001 | [6] 0.027

LAS1L (UniProt Q9Y4W2)
Sequence of UniProt Q9Y4W2 (Q9Y4W2 whole entry, looked up): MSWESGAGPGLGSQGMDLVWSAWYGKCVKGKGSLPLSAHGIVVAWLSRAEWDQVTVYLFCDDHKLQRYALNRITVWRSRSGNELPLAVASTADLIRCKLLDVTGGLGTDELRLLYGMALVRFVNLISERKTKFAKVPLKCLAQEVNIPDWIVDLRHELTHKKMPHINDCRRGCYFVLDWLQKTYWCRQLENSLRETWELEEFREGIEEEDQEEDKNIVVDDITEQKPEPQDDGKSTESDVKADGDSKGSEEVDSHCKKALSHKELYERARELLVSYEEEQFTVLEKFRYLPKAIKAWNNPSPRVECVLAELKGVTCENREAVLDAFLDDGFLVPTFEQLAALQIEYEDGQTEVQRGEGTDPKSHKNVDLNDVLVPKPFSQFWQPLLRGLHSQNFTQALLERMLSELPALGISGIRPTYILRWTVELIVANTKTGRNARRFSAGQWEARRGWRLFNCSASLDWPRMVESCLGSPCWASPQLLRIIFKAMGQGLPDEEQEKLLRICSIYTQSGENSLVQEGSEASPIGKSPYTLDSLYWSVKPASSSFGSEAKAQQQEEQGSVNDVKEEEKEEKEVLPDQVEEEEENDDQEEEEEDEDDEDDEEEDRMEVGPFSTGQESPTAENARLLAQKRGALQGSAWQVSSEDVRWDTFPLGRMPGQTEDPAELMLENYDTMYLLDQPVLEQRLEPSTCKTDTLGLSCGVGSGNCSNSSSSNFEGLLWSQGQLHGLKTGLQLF
active: [6] 0.233
inactive: alvocidib -0.015 | Tubastatin A -0.127 | [1] -0.024 | defactinib -0.02 | [2] 0.016 | encorafenib -0.04 | [3] 0.06 | alisertib -0.011 | [4] 0.01 | gefitinib -0.013 | lapatinib -0.004 | pictilisib -0.033 | crizotinib -0.05 | [5] -0.051 | duvelisib -0.003 | gandotinib 0.017 | tozasertib 0.043 | doramapimod 0.011 | bafetinib -0.004

MED12 isoform 2 (UniProt Q93074)
Sequence of UniProt Q93074 (Q93074 whole entry, looked up): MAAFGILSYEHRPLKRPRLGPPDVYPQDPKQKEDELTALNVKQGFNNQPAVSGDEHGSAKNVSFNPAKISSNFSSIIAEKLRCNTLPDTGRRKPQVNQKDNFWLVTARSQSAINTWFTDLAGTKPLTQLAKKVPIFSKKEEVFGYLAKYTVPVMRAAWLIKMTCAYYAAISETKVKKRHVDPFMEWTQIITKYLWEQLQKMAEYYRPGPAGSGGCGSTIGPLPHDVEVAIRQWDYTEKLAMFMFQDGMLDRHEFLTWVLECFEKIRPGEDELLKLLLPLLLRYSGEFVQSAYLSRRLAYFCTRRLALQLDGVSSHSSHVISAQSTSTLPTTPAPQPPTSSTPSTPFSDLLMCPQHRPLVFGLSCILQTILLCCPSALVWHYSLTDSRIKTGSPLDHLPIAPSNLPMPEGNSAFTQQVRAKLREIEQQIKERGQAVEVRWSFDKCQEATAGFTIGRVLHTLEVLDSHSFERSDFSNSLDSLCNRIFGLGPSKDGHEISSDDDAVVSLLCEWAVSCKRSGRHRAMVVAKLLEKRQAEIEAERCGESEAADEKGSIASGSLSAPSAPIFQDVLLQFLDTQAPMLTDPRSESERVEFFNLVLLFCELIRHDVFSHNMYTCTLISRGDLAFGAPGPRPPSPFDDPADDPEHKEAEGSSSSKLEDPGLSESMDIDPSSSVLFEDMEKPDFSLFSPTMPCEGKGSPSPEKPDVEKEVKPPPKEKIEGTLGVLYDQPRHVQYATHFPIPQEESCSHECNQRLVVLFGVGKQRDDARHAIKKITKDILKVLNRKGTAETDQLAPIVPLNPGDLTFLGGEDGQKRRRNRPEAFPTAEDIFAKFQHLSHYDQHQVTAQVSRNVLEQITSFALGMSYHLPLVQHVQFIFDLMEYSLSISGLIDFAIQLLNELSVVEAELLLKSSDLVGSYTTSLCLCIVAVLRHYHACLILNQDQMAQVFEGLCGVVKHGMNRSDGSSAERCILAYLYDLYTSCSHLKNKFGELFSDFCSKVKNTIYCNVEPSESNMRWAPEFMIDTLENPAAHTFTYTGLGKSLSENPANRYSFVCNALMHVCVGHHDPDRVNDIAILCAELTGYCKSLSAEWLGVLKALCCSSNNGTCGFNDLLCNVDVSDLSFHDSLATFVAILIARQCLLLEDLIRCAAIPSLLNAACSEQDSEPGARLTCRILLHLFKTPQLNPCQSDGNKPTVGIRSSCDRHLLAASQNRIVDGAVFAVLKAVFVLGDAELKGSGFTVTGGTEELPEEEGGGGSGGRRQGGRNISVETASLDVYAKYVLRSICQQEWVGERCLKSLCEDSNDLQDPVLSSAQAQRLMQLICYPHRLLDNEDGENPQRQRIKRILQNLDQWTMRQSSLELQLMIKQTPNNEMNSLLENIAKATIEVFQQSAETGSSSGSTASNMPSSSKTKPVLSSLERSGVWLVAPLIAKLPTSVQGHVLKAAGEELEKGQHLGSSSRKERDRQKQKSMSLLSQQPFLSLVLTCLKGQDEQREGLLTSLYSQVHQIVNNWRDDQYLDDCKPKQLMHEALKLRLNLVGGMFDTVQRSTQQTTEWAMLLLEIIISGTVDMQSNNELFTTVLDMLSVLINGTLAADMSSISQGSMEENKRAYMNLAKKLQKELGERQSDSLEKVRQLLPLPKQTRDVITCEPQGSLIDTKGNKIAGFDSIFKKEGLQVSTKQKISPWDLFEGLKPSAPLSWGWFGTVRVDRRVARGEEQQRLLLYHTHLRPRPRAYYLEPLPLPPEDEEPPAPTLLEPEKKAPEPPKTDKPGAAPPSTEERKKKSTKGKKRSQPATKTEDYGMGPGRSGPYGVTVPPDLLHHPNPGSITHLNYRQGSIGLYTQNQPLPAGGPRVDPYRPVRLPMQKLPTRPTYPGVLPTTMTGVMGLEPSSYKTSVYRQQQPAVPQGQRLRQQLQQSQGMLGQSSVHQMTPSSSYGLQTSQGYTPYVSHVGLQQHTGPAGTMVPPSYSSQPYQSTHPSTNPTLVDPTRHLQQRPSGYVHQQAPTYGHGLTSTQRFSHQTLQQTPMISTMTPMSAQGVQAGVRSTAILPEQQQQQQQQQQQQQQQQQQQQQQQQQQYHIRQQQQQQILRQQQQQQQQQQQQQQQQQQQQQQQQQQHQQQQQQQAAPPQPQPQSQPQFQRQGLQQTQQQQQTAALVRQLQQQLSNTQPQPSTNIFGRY
inactive: alvocidib -0.022 | Tubastatin A -0.161 | [1] -0.02 | defactinib 0.029 | [2] -0.041 | encorafenib 0.028 | [3] 0.06 | alisertib 0.016 | [4] -0.011 | gefitinib 0.027 | lapatinib 0.009 | pictilisib 0.017 | crizotinib -0.017 | [5] 0.002 | duvelisib 0 | gandotinib -0.072 | tozasertib -0.033 | doramapimod 0.011 | bafetinib -0.012 | [6] -0.011

MLLT11 (UniProt Q13015)
Sequence of UniProt Q13015 (Q13015 whole entry, looked up): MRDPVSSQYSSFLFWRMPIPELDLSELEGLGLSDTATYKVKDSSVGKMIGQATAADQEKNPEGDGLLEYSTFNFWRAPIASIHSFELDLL
inactive: alvocidib 0.056 | Tubastatin A -0.052 | [1] 0.108 | defactinib 0.086 | [2] -0.019 | encorafenib 0.138 | [3] 0.099 | alisertib 0.115 | [4] 0.067 | gefitinib 0.023 | lapatinib 0.051 | pictilisib 0.237 | crizotinib 0 | [5] 0.025 | duvelisib 0.002 | gandotinib 0.329 | tozasertib 0.087 | bafetinib -0.017 | [6] 0.084
active: doramapimod 0.447

MOCS1 isoform 8 (UniProt Q9NZB8)
active: gefitinib 0.395
inactive: alvocidib -0.108 | Tubastatin A -0.008 | [1] 0.002 | defactinib 0.113 | [2] -0.105 | encorafenib 0.039 | [3] -0.055 | alisertib -0.099 | [4] 0.003 | lapatinib -0.022 | pictilisib -0.003 | crizotinib -0.046 | [5] -0.078 | duvelisib 0 | gandotinib 0.012 | tozasertib 0.11 | doramapimod 0.018 | bafetinib -0.032 | [6] 0.04

MPI (UniProt P34949)
inactive: alvocidib 0.051 | Tubastatin A 0.024 | [1] -0.02 | defactinib -0.007 | [2] 0.035 | encorafenib -0.01 | alisertib 0.018 | [4] 0.01 | gefitinib -0.014 | lapatinib 0.02 | pictilisib -0.017 | crizotinib -0.029 | [5] 0.174 | duvelisib 0.007 | gandotinib -0.055 | tozasertib -0.043 | doramapimod 0.032 | bafetinib 0.013 | [6] -0.014
active: [3] 0.477

KLC4 isoform 3 (UniProt Q9NSK0)
inactive: alvocidib -0.01 | Tubastatin A -0.091 | [1] -0.008 | defactinib 0.014 | [2] -0.084 | encorafenib 0.014 | [3] 0.007 | alisertib 0.014 | [4] 0.014 | gefitinib -0.028 | lapatinib -0.002 | pictilisib -0.053 | crizotinib -0.027 | [5] 0.019 | duvelisib 0.029 | gandotinib -0.074 | tozasertib -0.021 | doramapimod 0.034 | bafetinib -0.018 | [6] 0.001

LSG1 (UniProt Q9H089)
inactive: alvocidib -0.079 | Tubastatin A -0.016 | [1] -0.046 | defactinib 0.003 | [2] -0.077 | encorafenib 0.046 | alisertib -0.017 | [4] -0.028 | gefitinib -0.059 | lapatinib -0.002 | pictilisib -0.044 | crizotinib -0.191 | [5] -0.099 | duvelisib -0.075 | gandotinib 0.037 | tozasertib -0.03 | doramapimod 0.085 | bafetinib -0.077 | [6] 0.072
active: [3] 0.303

LRPPRC (UniProt P42704)
inactive: alvocidib 0.076 | Tubastatin A -0.091 | [1] 0.011 | defactinib 0.037 | [2] -0.041 | encorafenib 0.005 | [3] 0.079 | alisertib 0.029 | [4] -0.006 | gefitinib -0.005 | lapatinib -0.01 | pictilisib 0.048 | crizotinib -0.062 | [5] 0.058 | duvelisib -0.005 | gandotinib -0.189 | tozasertib 0.023 | doramapimod 0.022 | bafetinib -0.008 | [6] 0.045

MICU2 (UniProt Q8IYU8)
inactive: alvocidib 0.03 | Tubastatin A -0.039 | [1] 0.01 | defactinib 0.003 | [2] 0.009 | encorafenib 0.015 | [3] -0.091 | alisertib 0.039 | [4] -0.128 | gefitinib -0.054 | lapatinib -0.057 | pictilisib 0.036 | crizotinib -0.043 | [5] 0.026 | duvelisib 0.015 | tozasertib 0.083 | doramapimod 0.029 | bafetinib -0.056 | [6] 0.029
active: gandotinib -0.264

MCCC1 (UniProt Q96RQ3)
inactive: alvocidib 0.063 | Tubastatin A -0.036 | [1] 0.003 | defactinib -0.002 | [2] -0.025 | encorafenib 0.012 | [3] -0.057 | alisertib 0 | [4] 0.001 | gefitinib 0.017 | lapatinib -0.022 | pictilisib -0.038 | crizotinib -0.004 | [5] 0.106 | duvelisib 0.017 | gandotinib -0.14 | tozasertib -0.019 | doramapimod 0.003 | bafetinib -0.048 | [6] -0.093

MARK2 (UniProt E9PC69)
inactive: alvocidib -0.032 | Tubastatin A -0.049 | [1] -0.187 | defactinib -0.087 | [2] 0.056 | encorafenib 0.181 | [3] 0.211 | alisertib 0.021 | [4] 0.01 | gefitinib -0.03 | lapatinib 0.003 | pictilisib 0.052 | crizotinib -0.14 | [5] 0.131 | duvelisib -0.068 | gandotinib -0.166 | tozasertib -0.233 | doramapimod 0.075 | bafetinib -0.071 | [6] 0.025

MARK1 (UniProt Q9P0L2)
Sequence of UniProt Q9P0L2 (Q9P0L2 whole entry, looked up): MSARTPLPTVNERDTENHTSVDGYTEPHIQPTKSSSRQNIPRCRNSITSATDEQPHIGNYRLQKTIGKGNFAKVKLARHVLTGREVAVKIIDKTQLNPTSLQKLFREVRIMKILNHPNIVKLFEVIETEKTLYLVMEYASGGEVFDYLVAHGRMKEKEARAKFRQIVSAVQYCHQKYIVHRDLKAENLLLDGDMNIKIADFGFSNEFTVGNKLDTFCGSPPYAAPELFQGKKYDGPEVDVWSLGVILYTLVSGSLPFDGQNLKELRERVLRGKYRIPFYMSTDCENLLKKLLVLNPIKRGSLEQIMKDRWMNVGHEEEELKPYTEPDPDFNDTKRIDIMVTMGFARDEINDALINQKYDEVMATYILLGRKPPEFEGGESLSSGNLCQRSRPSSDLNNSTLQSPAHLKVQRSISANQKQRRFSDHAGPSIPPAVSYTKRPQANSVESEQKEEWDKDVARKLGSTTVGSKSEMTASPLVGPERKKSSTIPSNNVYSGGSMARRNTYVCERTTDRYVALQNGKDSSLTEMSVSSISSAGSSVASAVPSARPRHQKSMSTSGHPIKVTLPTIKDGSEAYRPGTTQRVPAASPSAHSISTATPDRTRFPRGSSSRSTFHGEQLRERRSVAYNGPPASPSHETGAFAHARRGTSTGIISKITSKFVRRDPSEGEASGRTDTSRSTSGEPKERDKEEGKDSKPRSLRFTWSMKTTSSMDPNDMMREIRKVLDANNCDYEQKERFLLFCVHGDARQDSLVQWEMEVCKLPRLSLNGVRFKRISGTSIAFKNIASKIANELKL
inactive: alvocidib -0.053 | Tubastatin A -0.087 | [1] -0.27 | defactinib -0.267 | [2] 0.072 | encorafenib 0.075 | [3] 0.226 | alisertib -0.007 | [4] -0.134 | gefitinib -0.004 | lapatinib 0.037 | pictilisib -0.065 | crizotinib -0.175 | [5] 0.026 | duvelisib -0.002 | gandotinib -0.192 | tozasertib -0.084 | doramapimod 0.155 | bafetinib -0.034 | [6] 0.05
